ELG1 DNA repair: qHTS screen for small molecules that inhibit ELG1-dependent DNA repair in human embryonic kidney (HEK293T) cells expressing luciferase-tagged ELG1; HEK293T ELG1-luciferase reporter, luminescence, 16 h; DNA damage induced by 5-fluorouridine; Potency, µM (highest dose often 46.1 µM), without a hit: at the highest dose activity change, negative = inhibition, hits mostly inhibitors; 330,000 compounds, 2.3% hits; also: potency is read from the fitted curve at half-maximal effect; % is scaled to controls: 0 for no effect and ±100 for the full control effect; nearly all actives have a fitted effect of over 55% in size
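In this reporter screen, reduction of luminescence relative to DMSO vehicle indicated activity. Compounds and 5-fluorouridine were added together to 2,000 cells per well, incubated for 16 hr at 37 °C, then developed with ONE-Glo.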
BRCA1 expr act: qHTS Assay to Identify Small Molecule Activators of BRCA1 Expression | MCF7-BRCA1-FFLuc reporter, luminescence, 48 h; response scale: scaled: vehicle 0%, 10 µM genistein 100% | 380,000 compounds, 1.1% hits | Potency, µM (top dose mostly 46.1 µM), inactives show top-dose activation, usual class: activators; also: potency is read from the fitted curve at half-maximal effect; nearly all actives have a fitted effect of over 80% in size
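First, MCF7-BRCA1-FFLuc cells (2000/well) attach for 2 h; next, compounds are pin-added and incubated 48 h at 37 °C; finally, luciferase reagent is added and luminescence read after 15 min.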
p53 reactivator: qHTS assay for re-activators of p53 using a Luc reporter; 320,000 compounds, 0.063% hits; H1299 p53-A138V BP100-luciferase reporter, luminescence, 24 h; AID 504706, 2011; Potency, µM (highest dose often 92.2 µM), for the others: at the top dose activity change, positive = activation, actives largely listed as activators; also: potency is read from the fitted curve at half-maximal effect; % of control where 0% means no effect; nearly all actives have a fitted effect of over 45% in size
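p53-null H1299 cells stably carrying temperature-sensitive p53-A138V and a BP100-luciferase reporter were pinned with compounds (4-point, 1:5 series) and held 24 hrs at 37 deg C. Luminescence was read 10 min after detection reagent.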
RORg inh: qHTS for inhibitors of ROR gamma transcriptional activity. Drosophila S2 Gal4-RORgamma UAS-luciferase reporter, 20 h. Potency, µM (titrated, usually from 53.6 µM), inactives show top-dose activity change, negative = inhibition, most hits filed as inhibitors. 310,000 compounds, 5.4% hits. AID 2551, 2010; also: potency is read from the fitted curve at half-maximal effect; % is scaled to controls: 0 for no effect and ±100 for the full control effect; nearly all actives have a fitted effect of over 60% in size
Target sequence (P51450 whole entry, looked up, the tested form may be a part): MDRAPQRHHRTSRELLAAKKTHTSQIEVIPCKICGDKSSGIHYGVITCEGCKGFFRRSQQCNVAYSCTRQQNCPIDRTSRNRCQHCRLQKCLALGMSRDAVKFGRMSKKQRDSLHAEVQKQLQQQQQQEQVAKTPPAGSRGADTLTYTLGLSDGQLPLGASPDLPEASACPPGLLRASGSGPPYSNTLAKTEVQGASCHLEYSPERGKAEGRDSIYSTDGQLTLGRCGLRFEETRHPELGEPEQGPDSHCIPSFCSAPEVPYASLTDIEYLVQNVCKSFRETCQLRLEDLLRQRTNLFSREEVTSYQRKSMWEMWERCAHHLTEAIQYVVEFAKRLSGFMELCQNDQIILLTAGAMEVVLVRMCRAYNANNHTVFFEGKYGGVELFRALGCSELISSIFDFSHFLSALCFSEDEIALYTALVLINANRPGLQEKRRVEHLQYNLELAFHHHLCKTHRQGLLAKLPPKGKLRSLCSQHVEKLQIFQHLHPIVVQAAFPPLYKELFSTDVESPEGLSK
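Using a luciferase readout, inhibitors were identified by reduced reporter activity in Drosophila cells coexpressing a copper-inducible Gal4–ROR gamma fusion and UAS-driven Photinus luciferase, incubated 20 hr after 700 uM copper sulfate.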
Giardia killer: Small Molecules that selectively kill Giardia lamblia: qHTS. Giardia lamblia trophozoite viability. activity change, % at 7.66 µM, hits read low. 340,000 compounds, 0.15% hits. AID 540267, 2011; in the data active = activity change below about -80%; inconclusive = between about -30% and that limit;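 also: parasites exposed to compound for two days anaerobically before the ATP read; % is scaled to controls: 0 for no effect and ±100 for the full control effect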
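Media and compound were dispensed first, then trophozoites at 100 cells/well; plates sat 48 hrs at 37 deg C without oxygen before ATP luminescence reagent was added and read after 15-30 min at room temperature.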
VP16 counter: VP16 counterscreen qHTS for inhibitors of ROR gamma transcriptional activity; Drosophila S2 Gal4-VP16 UAS-luciferase, luminescence, 20 h; 310,000 compounds, 3.5% hits; Potency, µM (doses to about 53.6 µM), without a hit: at the highest dose activity, negative = inhibition, actives largely listed as inhibitors; AID 2546, 2010;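 also: Gal4-VP16 expression switched on by copper sulfate through the metallothionein promoter; potency is read from the fitted curve at half-maximal effect; % is scaled to controls: 0 for no effect and ±100 for the full control effect; nearly all actives have a fitted effect of over 50% in size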
* = called active by the depositor; ? = inconclusive; · = no result given; [ ] = dose if it differs, or a comment. Hits are enriched below; roughly 7.6% of the tested compounds scored in any of these assays. Unless noted, calls follow the shape of the dose curve; as a rule, active = well fitted curve in the direction sought with a large enough effect; inconclusive = small, poorly fitted or top-dose-only effect, or another doubt; inactive = no such curve, though single readings can be large; an effect the other way counts as inactive or inconclusive.

SMILES	ELG1 DNA repair	BRCA1 expr act	p53 reactivator	RORg inh	Giardia killer	VP16 counter
CCOC(=O)CS(=O)(=O)c1nc(-c2ccccc2)cc(C(F)(F)F)n1	?	-107.8%	-15.1%	2.82µM*	-3.9	5.01µM*
COc1ccc(-c2nn3c(=O)cc(CN4CCN(S(=O)(=O)c5ccc(C)cc5)CC4)nc3s2)cc1	·	-0.3%	·	·	·	·
Cc1ccc(C(=O)CSc2ccc(-c3cccnc3)nn2)cc1	-3.6%	-16.4%	-2.9%	112µM*	17.2	2.51µM*
Cn1c(=O)c(NCCc2ccccc2)c2c3c(cccc31)C(=O)c1ccccc1-2	20.6µM*	-45.3%	-7.7%	-17.9%	11.7	-1.7%
CCC(=O)N1CCc2cc(S(=O)(=O)CCC(=O)NCc3ccc(F)cc3)ccc21	·	-48.0%	·	·	·	·
COC(=O)c1cnn(-c2ccc(F)cc2F)c1/C=N/NC(N)=S	13µM*	-35.7%	0.2%	-83.0%	-1.4	-22.1%
Cc1ccc(SCc2c(C(=O)N/N=C/c3ccoc3)nnn2-c2nonc2N)cc1	-5.3%	-13.6%	-5.5%	7.94µM*	-24.1	15.8µM*
Nc1ccc(O)c(-c2nc3ccccc3s2)c1	?	37.9%	?	?	-13.6	-17.2%
Cc1ccc(NC(=O)N2CCc3ccccc3C2)cc1	?	?	19.5%	1.6%	3.9	-11.3%
CCS(=O)(=O)CCSC(=N)N	-18.4%	3.1%	-18.3%	-2.1%	9.8	6.3%
O=C(COC(=O)C1CCCC1)NCc1ccc(Cl)cc1	16.2%	-10.2%	4.1%	-3.0%	18.4	3.2%
COc1ccc(-n2ncc3c(N4CCCCC4)ncnc32)cc1	?	-76.0%	-23.5%	5.01µM*	-81.8*	2µM*
C=CCNC(=O)c1onc(CSc2cc(C)cc(C)c2)c1C(=O)O	10.2%	11.3%	-3.2%	?	-23.4	?
O=S(=O)(CC(CN1CCCCC1)N1CCCCC1)c1ccc2ccccc2c1 (stereo not drawn)	?	-68.5%	-13.9%	12.6µM*	7.7	?
CCn1c(SCC(=O)Nc2nc(-c3ccc(C)cc3)cs2)nnc1-c1ccccc1O	16.4µM*	-51.8%	-5.3%	?	-8.9	15.0%[0.365 µM]
COc1cc(/C=C2/SC(=O)N(Cc3ccccc3)C2=O)ccc1OCc1ccncc1	10.3µM*	-61.5%	4.1%	-6.1%	3.8	-4.8%
O=C(/C(C=Nc1cc2c(oc1=O)CCCC2=O)=C(\O)c1ccccc1)c1ccccc1	?	37.3%	10.0%	?	-6.1	25.4%[10 µM]
COc1ccc(-c2cc(-c3ccccc3O)[nH]n2)cc1OC	?	?	?	7.08µM*	-2.4	?
Cc1cc(C)cc(-n2c(-c3ccccc3)c(C)n3c4c(=O)n(C)c(=O)n(C)c4nc23)c1	·	20.7%	·	·	·	·
Cc1ccc(C(=O)Nc2ccccc2N2CCCCC2)cc1S(=O)(=O)N1CCOCC1	·	-46.4%	·	·	-6.7	·
O=C(CS(=O)(=O)c1ccc(Cl)cc1)Nc1nnc(-c2cccs2)o1	13.9%	2.9%	8.6%	14.1µM*	-8.0	?
CCn1c(SCC(=O)Nc2nc(-c3ccc(C)cc3)cs2)nnc1-c1ccccc1	25.9µM*	-54.4%	-1.7%	30.8%	-0.5	16.5%
Cn1cc(Cl)c(/C(N)=N/OC(=O)c2ccccc2C(F)(F)F)n1	?	11.2µM*	?	-32.1%	0.4	-10.1%
Fc1cccc(/C=N/Nc2nncc3ccccc23)c1	?	?	·	1.26µM*	?	10µM*
CCc1cc2c(=O)c(-c3nc4ccccc4n3C)c(C)oc2c(CN(CC)CC)c1O	0.3%	-1.2%	2.4%	5.0%	0.9	-22.9%
SMILES	ELG1 DNA repair	BRCA1 expr act	p53 reactivator	RORg inh	Giardia killer	VP16 counter
O=C(NC(=S)N1CCCCCC1)c1cccc([N+](=O)[O-])c1	-3.0%	1.9%	-8.4%	·	2.7	·
NC(=O)CC(NC(=O)c1ccc(Br)cc1)c1ccc(N2CCN(c3ccccc3)CC2)c([N+](=O)[O-])c1 (stereo not drawn)	?	-8.8%	·	?	1.5	1.0%
CCC(=O)Nc1nc(C)c(-c2csc(Nc3cccc(O)c3)n2)s1	2.59µM*	-40.2%	28.2µM*	?	6.1	-29.6%
CCC(=O)NC(=S)Nc1c(C)cc(Br)cc1C	-17.9%	-23.2%	-4.7%	3.16µM*	-1.5	7.08µM*
COc1ccc(OC)c(NC(=S)N2c3ccccc3CC2C)c1 (stereo not drawn)	18.3µM*	-31.2%	-11.3%	36.3%	3.2	-0.5%
COc1ccc(CNC(=S)Nc2cccc(OC)c2)cc1	-23.0%	27.3%	0.5%	17.8µM*	-9.9	12.6µM*
Cc1ccc(/C=N/NC(=O)c2nnn(-c3nonc3N)c2CSc2ccccc2)o1	-4.4%	-11.7%	1.0%	7.08µM*	16.2	11.2µM*
CC1CCN(C(=S)c2cn(Cc3cccc(F)c3)c3ccccc23)CC1	3.7%	-3.7%	-7.3%	10µM*	-18.8	?
O=C(COc1ccc2ccccc2c1Br)Nc1cccnc1	?	1.9%	-3.0%	21.5%	4.8	1.6%
CCOCCN(C(=O)COC)c1cccc(OC)c1	7.6%	6.9%	-3.5%	-14.2%[10 µM]	-19.3	8.2%
COCCn1c(SC(C)C(=O)Nc2ncc(Cl)cc2Cl)nc2ccccc21 (stereo not drawn)	27.7%	-14.7%	-5.0%	-36.0%	4.3	3.4%
O=C1c2ccccc2NC(c2ccc(-c3ccccc3F)o2)N1O (stereo not drawn)	?	0.0%	8.9%	·	-11.4	·
CCOC(=O)N1CCN(Cc2cc(=O)oc3ccc4ccccc4c23)CC1	?	-49.4%	-5.3%	?	8.7	-9.0%
CC(C)CCN1CCC[C@]2(N[C@H](c3ccccc3)[C@@H]3C(=O)N(Cc4ccccc4)C(=O)[C@@H]32)C1=O	·	-4.0%	·	·	·	·
COn1c(-n2nc(C)cc2C)nc2ccccc2c1=O	15.7%	-9.2%	2.2%	7.94µM*	-17.9	7.08µM*

Screening results deposited in PubChem by National Center for Advancing Translational Sciences (NCATS).
